Assay results taken from the supplement of paper PMC5641865, “A screen for kinase inhibitors identifies antimicrobial imidazopyridine aminofurazans as specific inhibitors of the Listeria monocytogenes PASTA kinase PrkA” (The Journal of Biological Chemistry, 2017).
± gives the standard deviation of the averaged measurements.

What follows are compounds tested on Listeria monocytogenes 10403S (assay: growth inhibition relative to ceftriaxone-alone control; higher = stronger potentiation of ceftriaxone growth inhibition). Conditions: 10 µM; ceftriaxone 1 ug/ml; 12 h.
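Further: End-point A600 read in BHI broth at 37 °C with 2% DMSO, inhibition computed as (1 − OD with compound plus ceftriaxone ÷ OD with ceftriaxone only) × 100.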

Row | Compound | growth inhibition [%]
1 | CS(=O)(=O)CCNCc1nc(-c2ccc3ncnc(Nc4ccc(F)c(Cl)c4)c3c2)cs1 | 1.67 ± 6.4
2 | CCS(=O)(=O)c1ccc(OC)c(Nc2ncc(-c3cccc(F)c3)o2)c1 | 2.54 ± 2.8
3 | O=C(Nc1ccc(OC(F)(F)F)cc1)c1sccc1NCc1ccnc2ccccc12 | 35.9 ± 3.9
4 | O=C(Nc1n[nH]c2cc(-c3ccccc3)ccc12)C1CC1 | 4.09 ± 0.32
5 | COc1cc2ncn(-c3cc(O[C@@H](C)c4ccccc4Cl)c(C(N)=O)s3)c2cc1OC | -12.3 ± 4.7
6 | Cc1ccc2c(-c3ccnc(Nc4ccc5c(c4)OCCO5)n3)c(-c3ccc(C(F)(F)F)cc3)nn2n1 | -1.85 ± 0.84
7 | Cc1ccc([N+](=O)[O-])cc1S(=O)(=O)N(C)/N=C/c1cnc2ccc(Br)cn12 | 2.5 ± 4.3
8 | O=C(NC[C@H](O)CO)c1ccncc1Nc1ccc(I)cc1F | 1.43 ± 12
9 | COc1ccc(C2=C(N3CCc4ccccc43)C(=O)NC2=O)cc1 | -2.53 ± 0.37
10 | COc1cc(C)c(NC(=O)CN(C)C)cc1Nc1nc(Nc2cccc(F)c2C(N)=O)c2cc[nH]c2n1 | -5.99 ± 8.5
11 | COc1cc2c(cc1Nc1nc(Nc3ccsc3C(N)=O)c3cc[nH]c3n1)N(C(=O)CN(C)C)CCC2 | -0.422 ± 3.1
12 | NS(=O)(=O)c1ccc(N/N=C2\C(=O)Nc3ccc(C(=O)NCCCn4ccnc4)cc32)cc1 | -3.24 ± 3.3
13 | O=C(NCc1ccccc1)c1csc(Nc2ccncn2)n1 [Thiazovivin] | 5.95 ± 11
14 | CN(C)c1ccc2c(c1)/C(=C/Nc1ccc(S(N)(=O)=O)cc1)C(=O)N2 | 1.99 ± 14
15 | NC(=O)Cc1ccccc1Oc1nccc(-c2c(-c3ccc(F)cc3)ncn2C2CCNCC2)n1 | -2.82 ± 0.75
